This is part of a sample that, as a whole, favours compounds with a hit. Of some 83,000 tested, about 20% had one in any assay.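 Values shown are percent growth following 48 h exposure of cells in 96-well plates to a single concentration of compound; below 10 was considered active.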 Unmarked numbers belong to inactive results. The source made the active and inactive calls.
test system: MDA-MB-468 breast; assay: NCI-60 one-dose screen, 48 h (100 = growth as untreated, 0 = no growth, -100 = all killed); conditions: 10 µM unless noted

Compound	growth
CC1(C)c2ccccc2C(=O)C1(Br)Cc1ccccc1 (stereo not given)	45.6%
Nc1ncc(-c2ccc3ncnc(N4CCc5cc(F)c(Cl)cc54)c3c2)cc1C(F)(F)F	-26.1% (active)
CC(C)(C)OC(=O)N1CCc2c(sc3ncnc(N/N=C/c4cccc(Br)c4)c23)C1	52.2%
CCOC(=O)C(Cc1ccccc1)n1c(O)c(C=Nc2ccc(C(=O)OCCN(CC)CC)cc2)sc1=O (stereo not given)	82.6%
CNC(=O)c1ccccc1CC1(O)c2ccccc2Oc2ccccc21	42.9%
O=C(Nc1nc(-c2ccccc2)cc(-c2ccc(Cl)cc2)n1)c1ccncc1	106%
CCN1C(=O)N(CC)C2C1NC(=S)N2/N=C/C=C/c1cccs1 (stereo not given)	7.59% (active)
Nc1nc(=O)n([C@H]2C[C@H](O)[C@@H](CO)O2)cc1C=O	107%
CCOC(=O)C(CC)n1c(=O)c2cc(OC)c(OC)cc2c2cnc3[nH]ccc3c21 (stereo not given)	84.2%
Cc1nn(-c2ccccc2)c(Cl)c1/C=N\N=c1/sc2ccccc2n1C	113%
[2H]C([2H])([2H])Oc1ccc(F)cc1/C=C/C(=O)/C=C(/C=C/c1cc(F)ccc1OC([2H])([2H])[2H])OB(F)F	69.5%
COc1ccccc1NC(=O)Nc1ccc(-c2nc3ccccc3o2)cc1	101%
Nc1nc(NC(=O)Nc2ccc(C(=O)O)cc2)nn1-c1ccc(S(N)(=O)=O)cc1	91.6%
Cc1nn(C)c2ncnc(Nc3ccccc3Br)c12	107%
O=C(O)c1ccc(-n2c(=O)c3ccccc3c3ccccc3c2=O)cc1	105%
C#Cc1ccc(-n2c(/C=C/c3ccc(O)cc3)nc3ncccc3c2=O)cc1	-10.6% (active)
COC(=O)c1nc(-c2ccccc2)oc1S(=O)(=O)N1CCC(C(N)=O)CC1	-14.6% (active)
CCSCC1CC(O)(c2ccccc2)C(c2ccccc2)C(c2ccc(Cl)cc2)O1 (stereo not given)	35.9%
CCc1ccc(Oc2c(-c3ccc(OCc4ccc(Cl)cc4)cc3O)nn(C)c2C(F)(F)F)cc1	-11.1% (active)
O=c1[nH]c2c(ccc3cnccc32)c2c1CCC2	-60.5% (active)

Compound	growth
Cc1cc(N2CCN(CC(=O)Nc3ccc4c(ccn4C)c3)CC2)nc(N2CCCCCC2)n1	65.1%
O=C(C[Si](CC(=O)c1cccc(C(F)(F)F)c1)CC(=O)c1cccc(C(F)(F)F)c1)c1cccc(C(F)(F)F)c1	91%
Fc1cccc(CNc2c3ccccc3nc3ccccc23)c1	0.607% (active)
C=C1C(=O)O[C@H]2[C@H]1CC/C(Cn1cc(-c3ccc(F)cc3)nn1)=C\CC[C@@]1(C)O[C@@H]21	-53.1% (active)
CCNC(=O)N1CCc2c(Br)c3c(c(OC)c2C1Cc1ccc(OC)cc1)OCO3 (stereo not given)	19.2%
ClCC1(Cn2cnc3c(Cl)nc(Cl)nc32)COC1	19.4%
COc1cc(CN(c2ccc(Cl)cc2)C2OC(=O)c3ccccc32)cc(OC)c1OC (stereo not given)	16.8%
COc1ccc(CSc2nc3cc(OC)c(OC)cc3c(=O)n2-c2ccc(OC)cc2OC)cc1	74.3%
Clc1cccc(Cl)c1Cn1c(-c2cncs2)nc2ccccc21	52.6%
CN1CCN(Cc2ccc(NC(=O)c3cncc(C#Cc4cnccc4C(F)(F)F)c3)cc2C(F)(F)F)CC1	84.4%
Cc1cc(Cl)nc(NCc2cc(Nc3ccnc4cc(Cl)ccc34)ccc2F)n1	11.4%
COc1cc(-c2ccc(N=Nc3c(O)c(C(=O)Nc4ccccc4OC)cc4ccccc34)c(OC)c2)ccc1N=Nc1c(O)c(C(=O)Nc2ccccc2OC)cc2ccccc12	95%
COc1ccc2nc3cc(Cl)ccc3c(NCCN)c2c1	-61.6% (active)
CC(C)C(/C=C/c1[nH]ncc1-c1cc(Cl)ccc1O)N1CCOCC1 (stereo not given)	84.9%
CC(=O)OCC(COC(C)=O)(COC(C)=O)COC(C)=O	102%
O=C(CCl)NC1c2ccccc2Oc2ccccc21	71.5%
CC(C)=CCc1c(O)c(CC=C(C)C)c2c(c1O)C(=O)C1=C[C@@H]3C[C@H]4C(C)(C)O[C@@](C/C=C(\C)C(=O)O)(C3=O)[C@@]14O2	-45.1% (active)
CCCCOc1nc2c(C)cccc2cc1C1CNC(=O)c2ccccc2N1 (stereo not given)	51.6%
N=c1ccc2nc3c(cc(N)c4ccccc43)oc-2c1	-78.4% (active)
CCOc1ncc([N+](=O)[O-])c(OCC)n1	115%
